PubChem BioAssay AID1508600 (Functional Genomics Laboratory (NCATS/FGL), 2020)
Among all 53,000 sequences or so, about 3,700 (7%) were called active. This is one part of a sample in which actives are shown more often than they occur. A number with no mark means an inactive call.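 The calls were made as follows: active = gene knockdowns whose robust z-score for IL-1 alpha signal is at least 2 or at most -2, so actives lie on both sides; inactive = the rest.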

Assay: Components of the Cytosolic LPS Sensing Pathway: Gene Identification via Genome-wide siRNA Screen;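 also: robust z of the log signal after scaling to non-targeting control siRNA wells of the plate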
Settings: RAW264.7 macrophages, IL-1a HTRF, actives lie on both sides, screened at 100 nM (by protocol), cells primed 5 h with Pam3CSK4 first
How it was run: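 Cells (RAW264.7, 1×10^4 per well) were transfected with siRNA at 100 nM and cultured 48h at 37 degrees C. Pam3CSK4 was added for 5 hours; LipidA transfection followed for 24 hour. IL-1a was then measured by HTRF.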

Sequence	z-score
GGCCAUCUCCUUCAACUAUTT against Ugt2a1	1.24
GGUAAUAACCCUUAAUAAGTT against Akirin2	0.572
GGAACAGUAUAUAAGUUCATT against Hcfc2	-0.593
GGCAGAUACUUCUCUGGAGTT against Sdc4	-0.498
CCUUACCACUUGAAGAUGGTT against Ephx1	-1.2
GGCAGACAUAAGGCUUUCUTT against Olfr1056	-0.754
CCUACGUGAUAUCCUUUUATT against Vrk1	0.0128
GCCGGAAUCCUGUGGAAUCTT against Kat14	6.46 (active)
GGGCAGAGUGGAGUAUCUGTT against Cbx4	-1.35
GGGCCUAUGCUUACAAACGTT against Pkp3	2.37 (active)
CCAUCCUCAACAAGAUCGATT against Rab4b	2.25 (active)
GGCAGUUUCUGUGCUAUACTT against Olfr984	-2.49 (active)
GGUACAGCUUAUGGAUUAATT against Pdgfra	-0.193
GGUAUGCAGUGAAGAGGAUTT against Paqr9	2.52 (active)
GCAUCUCCCUUAUGUCUGUTT against Nubp2	2.12 (active)
GCCACAGGCCAAGAUCAUUTT against Pafah1b2	-0.614
GGUGAGCUUGGUUUCUAAATT against Gdf15	2.28 (active)
CGGGAAGCUAUCAUCAAAATT against Rgs13	0.12
GCUGAAUACAGUUGGUGCUTT against Nelfa	-0.259
GCUUACAAGGCAUGUAUGATT against Rccd1	3.46 (active)
CGCUAUGAGGCAGCUAAUUTT against Psma6	-2.27 (active)
GGAGCAUUGCUCUUCUUCATT against Get4	-0.073

Sequence	z-score
GGCCAAAAAAACAUACAAGTT against Zbtb21	4.91 (active)
GCCUUAGGCCUUUGUUUCCTT against Tpgs2	0.124
CAUUGUCAUUCUGCUGGCATT against Olfr1249	-0.0752
GGAUGAUGACAUUCACUUATT against Ntan1	-0.619
GGCAACUGAAAUGUUUGUUTT against Rap2c	2.14 (active)
GGUUUUCAGUACAUCCUGGTT against Cryba4	0.183
GCUCACUUAUCUACGUUUUTT against Trim15	0.639
GGAUAUGCACUGUUUUCAATT against Nudt16	2.28 (active)
GCAAAGUGGAUAUAGUGUCTT against Gprin1	-0.217
CCUCUACAUCCAGGAAUGATT against Map4k1	-0.546
GCUCAAAGUUUGAACUGGCTT against Atxn2l	0.153
GGGUGCGGAAAUUCAUUAATT against Mpv17l2	0.803
GGCAGAACACCUUCUUAGUTT against Dars2	-0.425
GGCAUCUAUACCAGUAAUATT against Mllt6	-0.562
GCCAAAUGAACUAGCAAUATT against Golm1	0.0585
CGACUAGAGUUGUGUGAUATT against Uqcrh	0.834
GGUCAUUCUUAAUUGUUCATT against Kpna6	0.939
CCCAGUUAUCCUGAAAAGUTT against Ears2	0.526
GGCUUUCAAGAGCAAUCCCTT against Man2b2	-2.21 (active)
GCAUACGAUAUCACCAUAUTT against Dsg1a	0.173
GGAAUAUCACCAAACCAAATT against 2310057J18Rik	-1.08
CCAAUUCGUGUUAAGGAACTT against Riox2	0.212

Sequence	z-score
GGCCUAGCAAGGGAUUUUATT against Cep85	-2.02 (active)
CAUCGUGUGAAACUGGAGATT against Carmil3	0.608
GGGACAGUAGAAGAUGUAGTT against Got2	-0.706
GGUCCAAGAGGAAAGACAATT against Adarb2	0.67
CCAAUUUUCAAGAUCGGUCTT against Pakap	0.347
CCAGCCUCUUCUAAUACACTT against Preb	-0.413
GCCCGCCUAUUUGAAAGCATT against Zfp740	0.839
GGAUGAGAGUCCACAGCAATT against Lpar3	-1.26
GGUCCAAUUAACCUAUCUUTT against Ppip5k2	-2.06 (active)
GGACUUGAGUCAGCUCAUCTT against Fastk	-1.38
GCAGCAUGAAUCACACCUUTT against Dtd2	-1.29
GGACAAGAUGAUCUGCCUATT against Lrrc8a	0.722
GGUAUCAAGGCUCUGGUGUTT against Ifnlr1	-0.602
CGUGAUGCUGUAAAUAGUUTT against AI606181	-0.485
CCAGUUGUGUGAAUUAUGUTT against Psmd2	-2
GGCUGAGAAGCAGACUUCCTT against Dclk3	1.23
GGAGACUUAUAACAUGUUUTT against Habp2	2.19 (active)
GGGCAUCAGCAUUUGGUCATT against Med1	0.698
CCUUUACUGUCCAUUCCGATT against Stxbp2	-0.533
GUGGGAAAUCAGUAUUUCCTT against AI467606	1.23
CCGCUUGCUCAUUGUAUCATT against Ruvbl2	-0.976
GGAACAUGACAUUUUUGUCTT against Smdt1	-0.561

Sequence	z-score
GGUGACUUGCUUUAGAAAATT against Tnfaip8l1	0.184
GGCACAUACGCUAUGAAGCTT against Prl2c5	-0.0959
GGUUGAAAAGUAUCAAAGATT against Pus7l	-0.359
GCUGCUGGAAACUAGACUGTT against Cyp2b13	-1.71
CCCAUCAAUGCUGUUAAUUTT against Entpd5	0.128
CCAAAGGGAAGAGUUAUGCTT against Tmem126b	2.34 (active)
GCAAUAAGGGCAUUAUAAATT against Wdhd1	-0.407
GGCAGUAGUUAGCAAAUAUTT against Ska1	-1.24
GGGCAUUUCUUCAGCUAAUTT against Tfec	-1.04
CGGCAAUGUGACUAACAUCTT against Nrros	0.76
CCAUCAAUUGGAAAUCUUUTT against Tnn	-1.01
GGACCUUGGGCAGAUUCAATT against Atp10d	0.54
CCGAGGAGAACACUUGUAGTT against Opn4	-2.54 (active)
AUCGUGUUUGCUGUAUUUGTT against Olfr1258	0.33
GGAAAGAAACUAAGGAAAATT against Arhgap15	0.628
CGACCAGCUUCUAGUGCUUTT against Pcdha8	-0.431
CCAAAGUUUUAUCAGUUUGTT against Gpr87	0.653
GGACCAAGGCUUUAUGAACTT against Crygn	0.404
CCAUAGUUUUGGUUACCAATT against E330037G11Rik	-0.213
GGAAAUGUCAUGACCUUGATT against Tnfaip6	-1.89
GCAGCUUCAAGAGAGCCAUTT against Rhbdl1	-0.604
GCUAUAGAUUCCUCUGCCATT against Olfr1098	-0.525

Sequence	z-score
GCCAUAUGCUAUCAAGAUGTT against Pskh1	-0.715
GCCAAGGUGCAGAUAAGGUTT against Rhox7a	2.6 (active)
GGUGAGCAAAGCCAAGAAGTT against Sgpl1	-1.42
CCUUUUUCUGGAUUGGAAUTT against Klrd1	-0.00525
GGUGCUGGUGGAUGAACUATT against Nags	-1.5
GGAGCUGAAGCCAUUCAACTT against Gpx6	2.08 (active)
GGAACAAAGAUUGAGAGAATT against Sltm	-1.62
GCAACUGAGAGAUGUCAUCTT against Gbp6	-0.806
GGAAAAGCUCAAUGUCCUCTT against Tex13b	-0.141
GCUAGAGACGAGAAGAUGATT against Ano10	-2.47 (active)
GCAAGGAUCCACGCUUUUCTT against Ckmt2	1.34
GCUUUUAGAAUAAAGCUGATT against Fgl2	0.75
GGCAGUCAGCUAAUGCUUATT against Pros1	-0.372
GCACUUUGUAUGUCUAUCUTT against Tnfaip1	2.28 (active)
GGCCUUACUCUUAAGUUCUTT against Brf1	3.7 (active)
CCUUGUGAUGUUUAAAGACTT against Abcg1	0.293
GGUGACAAAGGUGUUAGAATT against Itpkc	-0.252
GGAUCUCACAGUGAAGAAGTT against Krba1	0.392
GCUACAGAAACCCGGGUAGTT against Jsrp1	-1.46
GGUACCAUAUCUGUGAACATT against Nrxn3	-1.25
